From the supplement of paper PMC10849652
About 8,800 targets were measured; listed, in parts, are those with a hit and a random draw of the rest. About 0.5% of all pairs of compound and target were hits. A number with no mark means an inactive call.

What was measured:
Experiment in all cases: log2 fold change, soluble protein after heating vs DMSO (PISA); higher = thermal stabilisation; K562 lysate, 10 uM; active = over 0.2 and 3.5 SD of the protein, either way, in both replicates (recomputed)
[1] = compound: CS(=O)(=O)CCNCc1ccc(-c2ccc3ncnc(Nc4ccc(OCc5cccc(F)c5)c(Cl)c4)c3c2)o1 [lapatinib]
How it was run: (§1)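 Pellets of K562 cells were dounce-homogenised in PBS pH 7.4 with 1 mM MgCl2, and the crude extract was held at 1 mg/mL protein for a 30 min treatment with 10 μM compound. Aliquots were heated for 3 min over 48°C-58°C and pooled before NP-40 was added to 0.5% at 4°C. The supernatant from 21,000xg for 90 min was quantified by TMTpro 16plex LC-MS/MS with channel sums equalised. Values are reported from duplicates as log-two fold change in thermal stability relative to solvent controls.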

[2] = compound: CS(=O)(=O)N1CCN(Cc2cc3nc(-c4cccc5[nH]ncc45)nc(N4CCOCC4)c3s2)CC1 [pictilisib]
How it was run: as §1

[3] = compound: C[C@@H](Oc1cc(-c2cnn(C3CCNCC3)c2)cnc1N)c1c(Cl)ccc(F)c1Cl [crizotinib]
How it was run: as §1

[4] = compound: C[C@H](C1=CC=C(C=C1)C(=O)NC2=C3C=CNC3=NC=C2)N
How it was run: as §1

[5] = compound: C[C@H](Nc1ncnc2nc[nH]c12)c1cc2cccc(Cl)c2c(=O)n1-c1ccccc1 [duvelisib]
How it was run: as §1

[6] = compound: Cc1cc(Nc2cc(CN3CCOCC3)c3nc(C)c(Cc4ccc(Cl)cc4F)n3n2)n[nH]1 [gandotinib]
How it was run: as §1

[7] = compound: Cc1cc(Nc2cc(N3CCN(C)CC3)nc(Sc3ccc(NC(=O)C4CC4)cc3)n2)n[nH]1 [tozasertib]
How it was run: as §1

[8] = compound: Cc1ccc(-n2nc(C(C)(C)C)cc2NC(=O)Nc2ccc(OCCN3CCOCC3)c3ccccc23)cc1 [doramapimod]
How it was run: as §1

[9] = compound: Cc1ccc(NC(=O)c2ccc(CN3CC[C@H](N(C)C)C3)c(C(F)(F)F)c2)cc1Nc1nccc(-c2cncnc2)n1 [bafetinib]
How it was run: as §1

[10] = compound: Cc1cccc(CC(=O)N2CCc3c2ccc(-c2cn(C)c4ncnc(N)c24)c3F)n1
How it was run: as §1

Chain of UniProt Q16594 (Q16594 whole entry, looked up): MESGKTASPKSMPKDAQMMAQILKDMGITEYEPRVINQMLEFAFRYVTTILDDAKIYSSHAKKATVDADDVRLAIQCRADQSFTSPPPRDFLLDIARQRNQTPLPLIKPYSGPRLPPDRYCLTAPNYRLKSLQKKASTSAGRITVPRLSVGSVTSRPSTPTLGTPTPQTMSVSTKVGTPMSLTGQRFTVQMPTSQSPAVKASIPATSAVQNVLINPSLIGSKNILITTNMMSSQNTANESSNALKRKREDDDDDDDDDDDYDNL
Chain of UniProt Q96BD8 (Q96BD8 whole entry, looked up): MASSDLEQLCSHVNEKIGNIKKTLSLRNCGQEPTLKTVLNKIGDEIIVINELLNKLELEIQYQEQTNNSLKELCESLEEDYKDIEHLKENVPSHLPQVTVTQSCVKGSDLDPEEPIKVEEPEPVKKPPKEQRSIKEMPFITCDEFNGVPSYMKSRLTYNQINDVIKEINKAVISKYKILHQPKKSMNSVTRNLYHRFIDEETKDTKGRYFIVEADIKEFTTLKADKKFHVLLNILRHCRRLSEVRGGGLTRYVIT
Chain of UniProt Q16629 (Q16629 whole entry, looked up): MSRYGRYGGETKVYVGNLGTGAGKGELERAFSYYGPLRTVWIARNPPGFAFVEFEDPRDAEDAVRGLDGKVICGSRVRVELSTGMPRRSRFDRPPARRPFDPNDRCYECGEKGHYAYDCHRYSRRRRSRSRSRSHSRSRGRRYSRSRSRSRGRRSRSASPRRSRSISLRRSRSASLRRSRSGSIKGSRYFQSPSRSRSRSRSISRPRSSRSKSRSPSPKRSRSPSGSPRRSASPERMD
Chain of UniProt P78314 (P78314 whole entry, looked up): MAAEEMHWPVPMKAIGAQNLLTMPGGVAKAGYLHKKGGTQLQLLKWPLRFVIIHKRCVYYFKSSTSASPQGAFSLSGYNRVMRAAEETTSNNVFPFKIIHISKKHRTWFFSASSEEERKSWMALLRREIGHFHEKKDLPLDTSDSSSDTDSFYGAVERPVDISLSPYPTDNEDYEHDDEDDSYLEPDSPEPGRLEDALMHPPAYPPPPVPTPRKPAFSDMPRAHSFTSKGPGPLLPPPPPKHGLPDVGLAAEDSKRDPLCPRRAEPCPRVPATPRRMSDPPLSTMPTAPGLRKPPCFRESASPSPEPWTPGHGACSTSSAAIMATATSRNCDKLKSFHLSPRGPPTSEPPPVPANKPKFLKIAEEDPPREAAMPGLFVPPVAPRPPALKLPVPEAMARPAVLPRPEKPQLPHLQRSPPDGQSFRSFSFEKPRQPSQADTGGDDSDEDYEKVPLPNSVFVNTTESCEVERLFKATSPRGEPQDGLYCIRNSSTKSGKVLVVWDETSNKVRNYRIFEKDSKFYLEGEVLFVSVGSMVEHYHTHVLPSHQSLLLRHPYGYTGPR
Chain of UniProt Q9P289 (Q9P289 whole entry, looked up): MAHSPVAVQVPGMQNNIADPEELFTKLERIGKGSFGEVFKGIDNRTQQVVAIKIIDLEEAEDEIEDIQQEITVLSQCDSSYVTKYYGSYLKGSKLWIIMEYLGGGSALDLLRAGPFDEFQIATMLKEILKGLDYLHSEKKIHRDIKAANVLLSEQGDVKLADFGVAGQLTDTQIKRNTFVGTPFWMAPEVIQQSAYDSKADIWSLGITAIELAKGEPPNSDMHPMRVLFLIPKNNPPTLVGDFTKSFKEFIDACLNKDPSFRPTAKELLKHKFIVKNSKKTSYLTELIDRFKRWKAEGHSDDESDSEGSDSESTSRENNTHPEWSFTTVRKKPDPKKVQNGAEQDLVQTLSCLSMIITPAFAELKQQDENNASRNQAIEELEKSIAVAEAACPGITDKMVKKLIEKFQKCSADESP
Chain of UniProt O95149 (O95149 whole entry, looked up): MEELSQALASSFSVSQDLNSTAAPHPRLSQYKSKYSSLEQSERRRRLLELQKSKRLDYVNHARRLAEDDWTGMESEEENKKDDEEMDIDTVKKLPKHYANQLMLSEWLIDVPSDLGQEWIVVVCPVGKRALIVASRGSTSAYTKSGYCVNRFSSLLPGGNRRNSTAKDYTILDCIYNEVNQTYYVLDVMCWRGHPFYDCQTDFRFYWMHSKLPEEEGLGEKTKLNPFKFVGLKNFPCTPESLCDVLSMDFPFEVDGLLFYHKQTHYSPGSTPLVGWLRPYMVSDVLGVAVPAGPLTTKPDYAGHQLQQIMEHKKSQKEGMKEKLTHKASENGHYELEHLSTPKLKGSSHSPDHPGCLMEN
Chain of UniProt Q9NTJ3 (Q9NTJ3 whole entry, looked up): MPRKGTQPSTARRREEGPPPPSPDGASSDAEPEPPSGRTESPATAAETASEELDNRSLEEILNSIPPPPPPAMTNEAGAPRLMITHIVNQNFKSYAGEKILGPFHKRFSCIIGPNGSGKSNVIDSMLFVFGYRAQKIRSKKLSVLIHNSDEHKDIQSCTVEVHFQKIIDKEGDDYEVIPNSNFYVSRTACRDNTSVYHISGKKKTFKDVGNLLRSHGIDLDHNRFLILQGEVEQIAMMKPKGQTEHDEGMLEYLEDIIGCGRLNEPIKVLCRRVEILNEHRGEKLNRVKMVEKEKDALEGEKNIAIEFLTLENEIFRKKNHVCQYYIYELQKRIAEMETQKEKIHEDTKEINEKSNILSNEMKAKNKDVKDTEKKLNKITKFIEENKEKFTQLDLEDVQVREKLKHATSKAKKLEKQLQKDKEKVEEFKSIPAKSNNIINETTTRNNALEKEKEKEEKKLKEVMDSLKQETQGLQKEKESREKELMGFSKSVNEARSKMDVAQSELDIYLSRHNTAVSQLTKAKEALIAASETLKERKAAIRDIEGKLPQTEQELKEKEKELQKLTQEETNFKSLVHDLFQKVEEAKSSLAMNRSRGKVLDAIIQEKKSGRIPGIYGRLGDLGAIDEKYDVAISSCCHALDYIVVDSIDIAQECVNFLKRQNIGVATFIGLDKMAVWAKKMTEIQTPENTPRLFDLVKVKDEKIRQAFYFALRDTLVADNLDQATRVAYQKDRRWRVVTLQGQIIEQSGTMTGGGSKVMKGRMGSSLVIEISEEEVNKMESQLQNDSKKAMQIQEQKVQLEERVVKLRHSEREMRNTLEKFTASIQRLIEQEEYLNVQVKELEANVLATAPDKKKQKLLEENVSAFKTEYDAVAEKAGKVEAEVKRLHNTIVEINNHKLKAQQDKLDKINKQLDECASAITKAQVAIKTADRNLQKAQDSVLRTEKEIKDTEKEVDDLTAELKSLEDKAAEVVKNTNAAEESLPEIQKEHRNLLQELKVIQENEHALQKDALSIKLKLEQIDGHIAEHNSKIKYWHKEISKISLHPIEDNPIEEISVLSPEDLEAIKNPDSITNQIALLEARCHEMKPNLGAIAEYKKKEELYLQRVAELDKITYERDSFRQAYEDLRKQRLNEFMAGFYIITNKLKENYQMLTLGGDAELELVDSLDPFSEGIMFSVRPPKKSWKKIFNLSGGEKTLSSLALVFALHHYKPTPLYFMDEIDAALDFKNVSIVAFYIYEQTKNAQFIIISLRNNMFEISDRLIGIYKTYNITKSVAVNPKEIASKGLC
Chain of UniProt Q86XZ4 (Q86XZ4 whole entry, looked up): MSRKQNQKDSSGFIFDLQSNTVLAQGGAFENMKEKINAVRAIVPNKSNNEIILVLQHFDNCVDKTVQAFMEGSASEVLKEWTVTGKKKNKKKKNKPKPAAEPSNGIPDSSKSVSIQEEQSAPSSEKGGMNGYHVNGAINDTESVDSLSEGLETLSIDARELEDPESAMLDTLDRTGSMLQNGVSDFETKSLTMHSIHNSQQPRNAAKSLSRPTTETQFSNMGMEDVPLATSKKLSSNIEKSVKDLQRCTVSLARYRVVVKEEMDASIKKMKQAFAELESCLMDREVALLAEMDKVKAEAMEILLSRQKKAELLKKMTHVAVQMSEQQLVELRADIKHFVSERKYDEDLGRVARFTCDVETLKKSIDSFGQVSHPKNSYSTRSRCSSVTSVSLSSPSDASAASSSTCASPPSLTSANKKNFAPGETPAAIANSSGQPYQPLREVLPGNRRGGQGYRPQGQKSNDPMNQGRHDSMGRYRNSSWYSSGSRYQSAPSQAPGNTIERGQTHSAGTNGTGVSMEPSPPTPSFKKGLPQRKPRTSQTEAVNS
Chain of UniProt P41440 (P41440 whole entry, looked up): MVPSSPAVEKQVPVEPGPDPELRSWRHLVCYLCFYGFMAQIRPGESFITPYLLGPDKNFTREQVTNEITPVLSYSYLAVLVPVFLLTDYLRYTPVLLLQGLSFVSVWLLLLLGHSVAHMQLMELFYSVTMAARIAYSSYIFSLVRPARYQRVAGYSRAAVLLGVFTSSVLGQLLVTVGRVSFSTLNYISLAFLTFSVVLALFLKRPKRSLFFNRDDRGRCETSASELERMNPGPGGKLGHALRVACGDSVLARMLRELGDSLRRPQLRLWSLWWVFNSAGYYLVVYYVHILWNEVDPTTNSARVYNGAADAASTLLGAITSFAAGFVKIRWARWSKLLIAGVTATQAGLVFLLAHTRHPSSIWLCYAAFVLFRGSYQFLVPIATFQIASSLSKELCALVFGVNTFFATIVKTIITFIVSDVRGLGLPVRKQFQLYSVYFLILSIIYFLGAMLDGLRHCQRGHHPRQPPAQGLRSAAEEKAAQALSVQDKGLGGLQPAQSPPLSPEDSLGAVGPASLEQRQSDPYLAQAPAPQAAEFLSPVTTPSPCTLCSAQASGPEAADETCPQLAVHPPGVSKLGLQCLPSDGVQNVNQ
Chain of UniProt Q9H668 (Q9H668 whole entry, looked up): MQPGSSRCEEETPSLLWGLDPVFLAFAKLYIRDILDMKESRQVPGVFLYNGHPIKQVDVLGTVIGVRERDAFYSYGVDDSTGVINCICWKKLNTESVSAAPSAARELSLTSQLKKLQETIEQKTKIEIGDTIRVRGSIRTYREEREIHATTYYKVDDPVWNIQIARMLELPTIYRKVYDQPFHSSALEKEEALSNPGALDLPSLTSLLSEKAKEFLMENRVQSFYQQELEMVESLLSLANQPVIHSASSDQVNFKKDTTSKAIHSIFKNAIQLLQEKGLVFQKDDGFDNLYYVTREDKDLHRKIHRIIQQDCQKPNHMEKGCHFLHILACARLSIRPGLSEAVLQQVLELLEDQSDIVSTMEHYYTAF
Chain of UniProt P62306 (P62306 whole entry, looked up): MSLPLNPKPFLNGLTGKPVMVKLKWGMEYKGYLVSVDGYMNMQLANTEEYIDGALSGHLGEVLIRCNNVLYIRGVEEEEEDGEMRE

Target	log2 fold change [1]	log2 fold change [2]	log2 fold change [3]	log2 fold change [4]	log2 fold change [5]	log2 fold change [6]	log2 fold change [7]	log2 fold change [8]	log2 fold change [9]	log2 fold change [10]
SRSF7 (UniProt Q16629)	-0.061	0.075	0.084	-0.218 (active)	0.058	0	0.036	-0.01	0.05	0.194
SMC4 (UniProt Q9NTJ3)	-0.028	-0.002	-0.007	0.068	0.009	-0.154	-0.012	-0.026	-0.021	-0.051
TARBP1 (UniProt Q13395)	-0.009	0.007	-0.122	0.017	-0.034	-0.124	0.098	-0.022	-0.044	0.079
SHCBP1 (UniProt Q8NEM2)	0.061	0.046	-0.029	-0.043	0.028	-0.031	0.059	0.028	-0.073	0.078
SNRPD3 (UniProt P62318)	-0.027	-0.06	0.008	-0.233 (active)	0.052	0.102	0.028	0.014	0.069	0.11
SMG7 (UniProt Q92540)	0.101	0.1	0.043	-0.035	0.026	-0.018	0.026	-0.257 (active)	-0.008	0.022
SORBS3 (UniProt O60504)	0.072	0.007	-0.002	0.006	-0.127	0.024	-0.012	-0.019	-0.032	0.025
SLC20A1 (UniProt Q8WUM9)	-0.002	-0.065	-0.009	0.016	0.038	-0.016	-0.006	0.042	-0.075	-0.013
STN1 (UniProt Q9H668)	0.128	-0.201	-0.068	-0.235		-0.212	-0.059	-0.101	-0.176	-0.028
SNUPN (UniProt O95149)	0.026	-0.083	-0.03	-0.009		-0.036	0.023	-0.002	-0.061	0.006
SPAG5 (UniProt Q96R06)	0.013	-0.004	-0.056	-0.016	0.038	-0.11	0.029	0.036	-0.044	0.058
SLC19A1 (UniProt P41440)	-0.055	0.005	-0.002	-0.203 (active)	-0.037	0.148	-0.021	0.004	-0.053	0.07
SNRPF (UniProt P62306)	0.021	-0.029	-0.077	-0.237	0.076	0.21	-0.016	0.026	0.05	0.218
SKA1 (UniProt Q96BD8)	0.001	0.043	0.009	-0.032	0.042	0.001	0.086	0.037	-0.029	0.024
SLC22A18 (UniProt Q96BI1)	0.072	0.026	-0.064	-0.094		0.147	-0.004	0.032	-0.001	0.033
STK36 (UniProt Q9NRP7)	-0.213	-0.007	-0.833	-0.551	0.191	0.284	0	0.202	-0.322	0.398

Target	log2 fold change [1]	log2 fold change [2]	log2 fold change [3]	log2 fold change [4]	log2 fold change [5]	log2 fold change [6]	log2 fold change [7]	log2 fold change [8]	log2 fold change [9]	log2 fold change [10]
SPATS2 (UniProt Q86XZ4)	0.027	-0.119	0.09	-0.016	0.048	0.145	-0.062	-0.126	-0.206	-0.164
SNCA (UniProt P37840)	0.137	-0.014	0.127	-0.101	-0.005	0.456 (active)	0.016	0.196	0.098	0.073
SPPL2A (UniProt Q8TCT8)	-0.002	-0.059	-0.127	-0.302		-0.093	0.082	-0.032	-0.127	0.1
TAF9 (UniProt Q16594)	-0.06	-0.018	-0.004	0.188	0.084	-0.002	0.156	0.001	0.018	-0.057
SMIM12 (UniProt Q96EX1)	0.014	0.022	-0.024	0.417 (active)	-0.061	-0.191	-0.009	0.077	-0.083	-0.153
SH3GL3 isoform 3 (UniProt Q99963)	-0.07	-0.087	-0.04	-0.548 (active)	-0.005	0.326	0.028	0.016	-0.147	0.446 (active)
SMG1 (UniProt Q96Q15)	-0.025	-0.05	-0.019	0.002	0.003	-0.105	0.024	0.015	-0.057	0.049
SSU72 (UniProt Q9NP77)	-0.02	0.008	-0.042	-0.288 (active)	-0.004	0.134	-0.074	0.057	-0.052	0.166
SIX5 (UniProt Q8N196)	-0.105	0.015	-0.075	0.22	0.039	-0.48 (active)		0.143	-0.009	-0.306
SHKBP1 (UniProt Q8TBC3)	-0.027	-0.045	-0.009	-0.045	0.055	0.034	-0.009	0.005	-0.04	0.055
STK26 (UniProt Q9P289)	-0.011	0.024	0.007	-0.003	0.005	0.061	0.005	-0.036	-0.015	-0.004
SH3BP2 isoform 4 (UniProt P78314)	-0.135	-0.41 (active)	-0.021	0.01	0.053	-0.02		0.057	-0.105	0.123
TAF1B (UniProt Q53T94)	0.012	0.062	-0.036	-0.058	0.34	-0.157	0.304	0.017	-0.004	0.134
SPA17 (UniProt Q15506)	0.058	-0.012	0.019	-0.498 (active)	0.009	0.303	-0.022	0.054	-0.076	0.25
SLC11A2 isoform 3 (UniProt P49281)	0	-0.014	-0.004	-0.052	-0.025	0.033	-0.08	-0.018	0.035	0.036
